Measured values as given in PubChem BioAssay (NCI).
Compounds without any hit were thinned out: in the full panel of roughly 79,000, 15% have a hit. The source made the active and inactive calls. No stated cut-off is given here; in the data, active means growth inhibition above about 70%; inactive means the rest.

Columns and labels:
[1] = NCI Yeast Anticancer Drug Screen. Data for the rad52 strain (AID 147);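 further: 0% = growth of vehicle-treated control cultures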; conditions: S. cerevisiae rad52 mutant growth inhibition, hits give high values
How it was run: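 Inhibition of yeast growth, referenced to vehicle controls, was the measured output for a strain with defective DNA damage repair.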

[2] = NCI Yeast Anticancer Drug Screen. Data for the rad50EPP+ strain (AID 151);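 further: 0% = growth of vehicle-treated control cultures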; conditions: S. cerevisiae rad50 mutant strain, hits give high values
How it was run: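 Genetically defined yeast (rad50EPP+, DNA damage repair alteration) is grown with compound, and inhibition of growth is expressed relative to vehicle-treated controls.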

[3] = NCI Yeast Anticancer Drug Screen. Data for the rad50 strain (AID 155);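 further: 0% = growth of vehicle-only cultures of the same strain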; conditions: S. cerevisiae rad50 strain growth inhibition, hits give high values
How it was run: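 Readout: growth inhibition relative to vehicle-treated cultures. Compound exposure was carried out in a genetically defined yeast strain deficient in DNA damage repair.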

[4] = NCI Yeast Anticancer Drug Screen. Data for the mec2-1 strain (AID 157); conditions: S. cerevisiae mec2-1 strain, hits give high values
How it was run: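 Each compound was tested on mec2-1 yeast, a strain altered in DNA damage repair or cell cycle control. Growth inhibition is reported relative to vehicle.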

[5] = NCI Yeast Anticancer Drug Screen. Data for the sgs1 mgt1 strain (AID 161);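 further: 0% = growth of cultures given vehicle only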; conditions: S. cerevisiae sgs1 mgt1 strain, hits give high values
How it was run: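 Test agents were incubated with a DNA-repair-mutant yeast strain. Growth was then read and compared against vehicle-treated controls.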

[6] = NCI Yeast Anticancer Drug Screen. Data for the CLN2oe strain (AID 163);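 further: 0% = growth of vehicle-only control cultures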; conditions: S. cerevisiae CLN2oe strain, hits give high values
How it was run: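 First, the altered yeast strain was treated with each compound; second, its growth was measured; finally, inhibition was derived by comparison with vehicle controls.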

[7] = NCI Yeast Anticancer Drug Screen. Data for the cln2 rad14 strain (AID 165);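 further: 0% = growth equal to vehicle treated cultures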; conditions: S. cerevisiae cln2 rad14 strain, hits give high values
How it was run: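 Test compounds were added to cln2 rad14 yeast cultures; inhibition of growth was then determined by comparison with vehicle treatment.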

[8] = NCI Yeast Anticancer Drug Screen. Data for the bub3 strain (AID 167); conditions: S. cerevisiae bub3 mutant strain, hits give high values
How it was run: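 Readout: yeast growth inhibition, expressed relative to vehicle-only wells. The test organism is a mutant strain from a panel with lesions in DNA repair or checkpoint genes.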

[9] = NCI Yeast Anticancer Drug Screen. Data for the mlh1 strain (AID 171);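 further: 0% = growth of vehicle-treated control cultures of the same strain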; conditions: S. cerevisiae mlh1 strain growth inhibition, hits give high values
How it was run: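 Inhibition values reflect reduced yeast growth in the presence of compound, referenced to vehicle controls, using a strain chosen for its alteration in DNA repair or cell cycle control.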

[10] = NCI Yeast Anticancer Drug Screen. Data for the sgs1 strain (AID 173);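 further: 0% = growth of vehicle-only control cultures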; conditions: S. cerevisiae sgs1 mutant, hits give high values
How it was run: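 Vehicle-treated cultures served as reference for growth inhibition of a yeast strain altered in DNA damage repair or cell cycle control after compound exposure.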

[11] = NCI Yeast Anticancer Drug Screen. Data for the mlh1 rad18 strain (AID 175); conditions: S. cerevisiae mlh1 rad18 strain growth inhibition, hits give high values
How it was run: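 Inhibition values reflect reduced growth of mutant yeast versus vehicle-treated controls following compound exposure; the mutations affect DNA damage repair.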

[12] = NCI Yeast Anticancer Drug Screen. Data for the rad18 strain (AID 177); conditions: S. cerevisiae rad18 mutant growth inhibition, hits give high values
How it was run: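 Steps: expose repair-mutant yeast to compound; measure growth; express as inhibition relative to vehicle control.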

[13] = NCI Yeast Anticancer Drug Screen. Data for the wt1 strain (AID 149);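 further: 0% = growth of vehicle-treated wt1 cultures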; conditions: S. cerevisiae wt1 strain (SPY 50644) growth inhibition, hits give high values
How it was run: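 Growth inhibition read against vehicle controls after compound exposure of the wt1 yeast strain.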

[14] = NCI Yeast Anticancer Drug Screen. Data for the mgt1 strain (AID 153); conditions: S. cerevisiae mgt1 mutant growth inhibition, hits give high values
How it was run: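 In the mgt1 strain, test compounds were added and growth inhibition was determined relative to vehicle-treated controls.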

[15] = NCI Yeast Anticancer Drug Screen. Data for the rad14 strain (AID 159);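 further: 0% = growth of vehicle-treated control cultures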; conditions: S. cerevisiae rad14 strain growth inhibition, hits give high values
How it was run: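 Growth inhibition vs vehicle controls; genetically altered yeast strain (DNA damage repair defect) treated with test compounds.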

[16] = NCI Yeast Anticancer Drug Screen. Data for the wt2 strain (AID 169);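 further: 0% = growth of vehicle-treated yeast cultures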; conditions: S. cerevisiae wt2 strain growth inhibition, hits give high values
How it was run: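 The panel's yeast strains carry defined changes in DNA repair or cell cycle genes. Each strain is grown with compound, and growth loss is scored relative to vehicle.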

[17] = at 5.0 µM (retest, dose inferred, filed as 0.5)
[18] = at 50.0 µM (retest, dose inferred, filed as 5.0)

Measured: growth inhibition

COc1cc(/C=C/c2sc3ccccc3[n+]2C)ccc1N(C)C
active: [1]; at 100.0 µM 93% | [2]; at 100.0 µM 87% | [3]; at 100.0 µM 96% | [4]; at 100.0 µM 98% | [5]; at 50.0 µM 93.5% | [6]; at 100.0 µM 96% | [8]; [18] 85% | [8]; at 100.0 µM 97% | [9]; at 33.0 µM 71% | [9]; at 100.0 µM 98% | [10]; at 33.0 µM 82% | [10]; at 100.0 µM 97% | [11]; at 50.0 µM 92.5% | [12]; at 33.0 µM 73% | [12]; at 100.0 µM 96%
inactive: [1]; at 1.2 µM 1% | [1]; at 3.7 µM -2% | [1]; at 11.0 µM 0% | [1]; at 33.0 µM 67% | [2]; at 1.2 µM -1% | [2]; at 3.7 µM 4% | [2]; at 11.0 µM 11% | [2]; at 33.0 µM 31% | [3]; at 1.2 µM -4% | [3]; at 3.7 µM 6% | [3]; [17] 3% | [3]; at 11.0 µM -18% | [3]; at 33.0 µM 65% | [3]; [18] 4% | [3]; at 50.0 µM 67.8% | [4]; at 1.2 µM 0% | [4]; at 3.7 µM 0% | [4]; [17] 3% | [4]; at 11.0 µM 2% | [4]; at 33.0 µM 69% | [4]; [18] 0% | [4]; at 50.0 µM 61.1% | [5]; [17] 2% | [5]; [18] 7% | [6]; at 1.2 µM -5% | [6]; at 3.7 µM -2% | [6]; at 11.0 µM -2% | [6]; at 33.0 µM 50% | [7]; [17] -2% | [7]; [18] -1% | [7]; at 50.0 µM 33.6% | [8]; at 1.2 µM -2% | [8]; at 3.7 µM 1% | [8]; [17] 3% | [8]; at 11.0 µM -2% | [8]; at 33.0 µM 68% | [8]; at 50.0 µM 64.5% | [9]; at 1.2 µM 0% | [9]; at 3.7 µM -4% | [9]; at 11.0 µM -3% | [10]; at 1.2 µM 0% | [10]; at 3.7 µM 0% | [10]; at 11.0 µM -1% | [11]; [17] -11% | [11]; [18] -6% | [12]; at 1.2 µM 2% | [12]; at 3.7 µM 5% | [12]; at 11.0 µM 2%

CN(N=O)C(=O)N[C@@H](C=O)[C@@H](O)[C@H](O)[C@H](O)CO
inactive: [13]; at 1.2 µM 0% | [13]; at 3.7 µM -1% | [13]; at 11.0 µM 0% | [13]; at 33.0 µM -1% | [13]; at 100.0 µM 20% | [2]; at 1.2 µM 0% | [2]; at 3.7 µM 0% | [2]; at 11.0 µM 0% | [2]; at 33.0 µM -7% | [2]; at 100.0 µM 3% | [14]; at 1.2 µM -1% | [14]; at 3.7 µM -1% | [14]; at 11.0 µM -18% | [14]; at 33.0 µM 0% | [14]; at 100.0 µM -1% | [3]; at 1.2 µM -1% | [3]; at 3.7 µM -1% | [3]; at 11.0 µM 4% | [3]; at 33.0 µM -1% | [3]; at 50.0 µM 3.9% | [3]; at 100.0 µM -2% | [4]; at 1.2 µM -3% | [4]; at 3.7 µM -7% | [4]; at 11.0 µM -6% | [4]; at 33.0 µM 2% | [4]; at 50.0 µM -7.8% | [4]; at 100.0 µM -7% | [15]; at 1.2 µM -1% | [15]; at 3.7 µM -3% | [15]; at 11.0 µM -2% | [15]; at 33.0 µM -2% | [15]; at 100.0 µM -4% | [5]; at 50.0 µM 17.6% | [6]; at 1.2 µM -10% | [6]; at 3.7 µM -3% | [6]; at 11.0 µM -6% | [6]; at 33.0 µM -9% | [6]; at 100.0 µM -6% | [7]; at 50.0 µM -1.1% | [8]; at 1.2 µM 1% | [8]; at 3.7 µM 0% | [8]; at 11.0 µM 0% | [8]; at 33.0 µM -4% | [8]; at 50.0 µM 7.3% | [8]; at 100.0 µM -1% | [16]; at 1.2 µM -3% | [16]; at 3.7 µM 0% | [16]; at 11.0 µM -2% | [16]; at 33.0 µM -1% | [16]; at 100.0 µM -1% | [9]; at 1.2 µM -1% | [9]; at 3.7 µM -1% | [9]; at 11.0 µM 1% | [9]; at 33.0 µM 0% | [9]; at 100.0 µM 0% | [10]; at 1.2 µM 0% | [10]; at 3.7 µM 0% | [10]; at 11.0 µM 2% | [10]; at 33.0 µM 2% | [10]; at 100.0 µM 1% | [11]; at 50.0 µM 4.1% | [12]; at 1.2 µM 0% | [12]; at 3.7 µM 0% | [12]; at 11.0 µM 0% | [12]; at 33.0 µM 2% | [12]; at 100.0 µM 19%
